Screen size: about 310,000 compounds; about 14,000 (4.5%) showed an effect of 50% or more. Effects have a minus sign here. Shown is part of a subset that was picked to be rich in strong results.
Target: human ether-à-go-go-related gene (hERG) potassium channel (human, UniProt Q12809)
Test: primary screen, population patch clamp on CHO cells stably expressing hERG; higher = less effect of the substance
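Also: peak tail current of the secondary pulse compared with the same well before compound.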

Chain of human ether-à-go-go-related gene (hERG) potassium channel (Q12809 whole entry, looked up): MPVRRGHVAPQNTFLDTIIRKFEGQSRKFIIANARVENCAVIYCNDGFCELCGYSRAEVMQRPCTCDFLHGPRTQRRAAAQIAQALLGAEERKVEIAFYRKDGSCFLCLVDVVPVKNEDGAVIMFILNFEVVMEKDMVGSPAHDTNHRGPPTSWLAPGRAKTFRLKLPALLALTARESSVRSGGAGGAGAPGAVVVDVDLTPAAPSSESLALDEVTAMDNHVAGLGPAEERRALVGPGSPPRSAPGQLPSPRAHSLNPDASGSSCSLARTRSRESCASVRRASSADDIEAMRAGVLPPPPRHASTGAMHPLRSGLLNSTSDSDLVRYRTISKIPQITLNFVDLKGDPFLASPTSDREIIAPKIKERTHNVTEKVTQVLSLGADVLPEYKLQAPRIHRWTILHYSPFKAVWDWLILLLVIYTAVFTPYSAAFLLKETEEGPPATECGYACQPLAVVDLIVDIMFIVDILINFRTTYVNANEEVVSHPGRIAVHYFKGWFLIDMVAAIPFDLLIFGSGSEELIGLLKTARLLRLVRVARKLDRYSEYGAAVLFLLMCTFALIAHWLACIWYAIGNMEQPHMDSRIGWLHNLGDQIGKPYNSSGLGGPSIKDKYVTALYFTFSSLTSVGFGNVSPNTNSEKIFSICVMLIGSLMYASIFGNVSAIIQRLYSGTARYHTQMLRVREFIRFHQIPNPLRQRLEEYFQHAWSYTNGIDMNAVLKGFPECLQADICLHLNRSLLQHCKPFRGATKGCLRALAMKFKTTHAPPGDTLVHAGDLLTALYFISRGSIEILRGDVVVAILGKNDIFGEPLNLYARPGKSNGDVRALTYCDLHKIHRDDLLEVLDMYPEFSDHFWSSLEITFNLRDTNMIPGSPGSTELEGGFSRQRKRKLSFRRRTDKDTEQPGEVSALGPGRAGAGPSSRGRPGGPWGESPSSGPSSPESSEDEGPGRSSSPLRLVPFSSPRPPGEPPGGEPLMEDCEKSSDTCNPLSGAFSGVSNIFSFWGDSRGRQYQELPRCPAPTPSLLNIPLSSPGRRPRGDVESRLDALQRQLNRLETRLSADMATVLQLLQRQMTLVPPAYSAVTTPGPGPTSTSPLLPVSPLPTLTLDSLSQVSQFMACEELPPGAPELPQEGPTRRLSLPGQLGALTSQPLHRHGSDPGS

Structure (SMILES)	hERG current change (%, negative = inhibition) at 10uM [%]
CN(C)S(=O)(=O)c1ccc2nnn(OCC(=O)NC34CC5CC(CC(C5)C3)C4)c2c1	-51.7
CN1CCN(CCc2nc3cc(NC(=O)c4ccco4)ccc3n2C)CC1	4.18
Cl.Fc1ccc(C(c2nnnn2Cc2ccco2)N2CCN(C3CCCCC3)CC2)cc1 (centres unmarked)	-65.6
COc1ccc(C(=O)Nc2cccc(S(C)(=O)=O)c2)cc1OC	6.89
C#Cc1ccc(CN2CCC(C(=O)Nc3ccc(Oc4ccccc4)nc3)CC2)cc1	-72.3
O=C(Cc1cccs1)N1CCN(c2cccc(Cl)c2)CC1	-12
Cc1ccc(C(=O)N/C(=C\c2ccc(F)cc2)C(=O)NCc2ccncc2)cc1	-75.9
Cc1ccc(C(=O)N/C(=C/c2ccc(F)cc2)C(=O)NCc2ccncc2)cc1	-72.8
C=CCc1ccc(OCC(O)CN2CCCCC2C)c(OC)c1.Cl (centres unmarked)	-55.1
CCOc1cc(N2CCOCC2)c(OCC)cc1NC(=O)CN1C(=O)NC2(CCCCCCC2)C1=O	-63
Cc1ccc(N(CC(=O)NCCSCc2ccco2)S(=O)(=O)c2ccc(C)cc2)cc1	-69.7
CCN(CC(=O)Nc1ccc(Br)c(C)c1)CC(=O)NC(C)C	-4.86
Cc1[nH]c2ccccc2c1C(C[N+](=O)[O-])c1cccc(O)c1 (centres unmarked)	8.53
O=C(CSc1ncn[nH]1)Nc1nc(-c2ccccc2)ns1	-7.44
Cl.OC(COCC1COc2ccccc2O1)CN1CCN(c2ccccc2)CC1 (centres unmarked)	-64.1
Nc1ccccc1C#Cc1ccc([N+](=O)[O-])cc1	1.66
CC(C)CNC(=O)CSc1nc2nn(-c3ccccc3)c(=O)c-2c2n1CCCCC2	-18
OCC1(CCOc2ccccc2)CCN(CC2=Cc3cc(Cl)ccc3OC2)CC1	-21.9
Cc1cc(C(=O)Nc2ccc3ccccc3c2)oc1C	-68.1
CN(C1CCCCC1)S(=O)(=O)c1ccc2c(c1)c(=O)c(C(=O)NCCCN1CCCC1)cn2C	-25.6
NC(=O)CC1C(=O)N(c2ccc(Cl)cc2)C(=S)N1NC(=O)c1cccc(F)c1 (centres unmarked)	15.3
N#Cc1ccc(C(=O)Nc2nc3ccccc3[nH]2)cc1	19
COc1cccc(Nc2ncc(C(=O)O)c3ccccc23)c1	-1.48

Structure (SMILES)	hERG current change (%, negative = inhibition) at 10uM [%]
COC(=O)c1ccc(-n2c(C)cc(C(=O)COC(=O)CC3Sc4ccccc4NC3=O)c2C)cc1 (centres unmarked)	28.5
CC(SC#N)C(=O)C12CC3CC(CC(C3)C1)C2 (centres unmarked)	-8.99
CCOC(=O)C1C(=O)NC(C)C1c1ccccc1 (centres unmarked)	-4.44
Cl.NCCOc1ccccc1OCCN	22.1
CN(C)C(=O)c1nc2ccc(Cl)cn2c1CN1CCCC(OCc2cccnc2)C1 (centres unmarked)	-57.9
COc1cc(/C=N/NC(=O)c2cc(C3CC3)[nH]n2)ccc1O	-12.7
COc1cc(-c2nc3ccccn3c2/N=C/c2cccc(F)c2)ccc1O	4.38
O=C(NC1CCCN(Cc2ccc(Cl)cc2)C1)c1ccccc1C(F)(F)F (centres unmarked)	-16.9
CC(=O)NC12CC3CC(C1)CC(C(=O)N1CCN(S(=O)(=O)c4ccccc4[N+](=O)[O-])CC1)(C3)C2	-20.8
COC(=O)c1ccc(Cl)c(NS(=O)(=O)c2ccc3c(c2)OCCO3)c1	-25.4
CCC(=O)c1ccc(N2CCN(C(=O)c3ccc(Br)cc3)CC2)c(F)c1	-16
O=C(CN1CCCCCC1)Nc1cccc(NC(=O)CN2CCCCCC2)c1	13
Clc1ccc(CSc2nnc(CN3CCOCC3)n2-c2ccccc2)cc1Cl	-74.1
CN(C)S(=O)(=O)N1CCc2ccc(NC(=O)c3ccc(C(F)(F)F)cc3)cc2C1	25.4
OCC1(Cc2ccccc2)CCN(Cc2cnn(-c3ccccc3F)c2)CC1	-41.9
Cc1cc(C)cc(N(CCC#N)C(=O)CSc2n[nH]c(N)n2)c1	12.6
Cc1ccc(OCCCN2CCOCC2)c([N+](=O)[O-])c1.O=C(O)C(=O)O	-12
COc1ccc(NC(=O)CN2CCN(C(=O)N3CCOCC3)CC2)cc1	-14.2
CCc1ccc(S(=O)(=O)NCc2cn3ccsc3n2)s1	6.83
CCOc1ccc2oc(C(=O)NCc3ccccc3CN3CCCC3)c(C)c2c1	-66.2
CCN(c1ccc(NS(=O)(=O)c2cc(Cl)ccc2Cl)cc1)C(C)C	-0.282
N#C/C(=N\Nc1ccccc1)C(=N)N1CCOCC1	-7.71
Cc1nn(Cc2ccccc2)c(C)c1NC(=O)CCCn1nc([N+](=O)[O-])c(Cl)c1C	-43

Structure (SMILES)	hERG current change (%, negative = inhibition) at 10uM [%]
O=C(Nc1c(C(=O)N2CCN(c3ccccn3)CC2)oc2ccccc12)c1cccc([N+](=O)[O-])c1	-48.8
C/C(=N\NC(=O)c1cccc(Br)c1)c1cccc(NC(=O)c2ccc(C)o2)c1	-6.46
COc1ccccc1CN1Cc2cccc3c2[C@@H](CC1=O)[C@H](O)[C@H](O)C3	4.43
CCN(CC)S(=O)(=O)c1ccc(C)c(NC(=S)N2CCN(C/C=C/c3ccccc3)CC2)c1	-2.74
CCc1c(C)sc(NC(=O)OC)c1C(=O)N1CCCCC1	-4.94
OCCC1CN(Cc2cccc3nonc23)CCN1C1CCCCC1 (centres unmarked)	-5.74
CC(=O)c1c(C)[nH]c(C(=O)OCn2nnc3ccccc3c2=O)c1C	9.87
COc1ccc(CNC(=O)C2CCN(C(=O)[C@@H]3Cc4ccccc4CN3)CC2)cc1	-24.8
CN1CCN(c2ncc3c(n2)CC(c2ccccc2F)CC3=O)CC1 (centres unmarked)	-4.43
Cc1ccc(-c2nnc(N3CCCCC3)c3ccccc23)cc1S(=O)(=O)N(C)C	-27
CCOc1nc(-c2ccccc2O)nc2ccccc12	2.42
O=C(N/N=C\c1cccc(F)c1)c1ccc(Cn2cc(Br)c([N+](=O)[O-])n2)o1	-33.9
CCOC(=O)c1ccc(NC(=O)c2ccccc2C)cc1	-21.2
Cc1c(C(=O)Nc2ccc3c(c2)OCCO3)oc2ccc(Br)cc12	0.46
CC1CCCN(c2c3c(nc4ccccc24)CCCC3)C1 (centres unmarked)	-65.2
CC1CC(c2ccccc2)n2nc(NC(=O)c3ccco3)nc2N1 (centres unmarked)	24.6
O=S(=O)(c1ccccc1)N(CC1CO1)c1cc(Cl)ccc1Cl (centres unmarked)	14.2
COc1cccc(CN2CCCC(C(=O)N3CCCCC3)C2)c1.O=C(O)C(=O)O (centres unmarked)	5.13
CCOC(=O)COc1c(OC)cc(Cl)cc1C1Nc2ccccc2C(=O)N1c1cccc(C)c1 (centres unmarked)	-8.45
O=C1/C(=C\c2ccc(Br)o2)SC(=Nc2ccccc2)N1c1ccccc1	-10.1
NC(=O)c1ccsc1NC(=O)CS(=O)(=O)c1ccc(Cl)cc1	-75.7
C=CCn1c(SCc2ccc(C(=O)NCCO)cc2)nc2sc(C)c(C)c2c1=O	-61.6
Cc1ccc(NC(=O)Cn2cc(C=O)c3ccccc32)cc1	17.5

Structure (SMILES)	hERG current change (%, negative = inhibition) at 10uM [%]
CC(C)(C)c1csc(NC(=O)c2ccc3nccnc3c2)n1	-57.2
CC(=O)c1ccc2c(c1)C1C=CCC1C(c1ccncc1)N2 (centres unmarked)	-21
COc1ccc(OC)c(CN2CCCCCC2)c1.O=C(O)C(=O)O	15.7
Clc1ccc(OCc2nnc(SCc3nc4ccccc4[nH]3)n2Cc2ccco2)cc1	-36
COc1ccc(NC(=O)c2cccnc2)cc1	-11.1
O=C(COc1ccccc1)N(Cc1nnc(-c2ccccc2Cl)o1)C1CC1	-15
Cc1c(Br)c([N+](=O)[O-])nn1CCCC(=O)NC(C)c1ccccc1 (centres unmarked)	-16.2
COc1ccc(N2CCN(c3ccc4nnc(CCC(=O)Nc5ccc(C)cc5)n4n3)CC2)cc1	-70.1
COc1ccccc1NC(=O)N(Cc1ccco1)Cc1cc2cc(C)cc(C)c2[nH]c1=O	-2.39
CC(=O)Nc1ccc(S(=O)(=O)N2CCN(C(=O)Cc3ccccc3)CC2)cc1	-1.44
O=C(CSc1nnc2ccc(-c3ccccn3)nn12)NCCc1ccccc1	-6.49
CN(C)CCN(C(=O)c1ccc(S(=O)(=O)N(C)C)cc1)c1nc2cc3c(cc2s1)OCCO3.Cl	-40.7
Cc1ccc(S(=O)(=O)NCC(c2ccc3c(c2)OCO3)N2CCOCC2)cc1 (centres unmarked)	-8.63
Cc1cc(C)n2cc(CSc3nncn3C)nc2n1	17.2
CCOC(=O)N1CCN(C(=O)CSc2ccc(-c3ccncc3)nn2)CC1	-0.414
CN1C(=O)c2ccc(C(=O)Nc3ccccc3O)cc2C1=O	4.6
CCOC(=O)[C@@H]1[C@H]2COc3ccccc3[C@H]2N2C(=O)N(c3ccc(C)cc3)C(=O)[C@]12C	-1.42
CC1=CC(=C2C(=O)NC(=S)NC2=O)C=C(C(F)(F)F)N1CCc1ccccc1	12.9
O=C(O)CCN=C1CCCc2ccccc2N1	7.26
COC(=O)c1cc(S(=O)(=O)NCC2CCN(Cc3cccc(F)c3)CC2)c[nH]1	-16.7
